These results are taken from PubChem BioAssay (Tox21).

The nature of assay [1]: Nuclear factor erythroid 2-related factor 2/antioxidant responsive element (Nrf2/ARE) small molecule agonists: qHTS cell viability counter screen in human keratinocytes (AID 1919968; active = well fitted curve in the direction sought with a large enough effect in the repeat runs; an effect the other way counts as inactive or inconclusive; note: nearly all actives have a fitted effect of over 55% in size; note: potency is the fitted concentration of half-maximal effect). In short, it runs like this: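 In human HaCaT keratinocytes stably expressing an ARE-driven luciferase, compound exposure lasted 23 h at 37 C under 5% CO2. Viable cells are quantified with a protease-based fluorogenic reagent (CellTiter-Fluor) read 1 h after addition.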
Background: Quantitative high-throughput screening tests each substance at several concentrations.

Assay [2] can be described thus: Nuclear factor erythroid 2-related factor 2/antioxidant responsive element (Nrf2/ARE) small molecule agonists: luciferase reporter gene qHTS assay in human keratinocytes (AID 1919969). Note: nearly all actives have a fitted effect of over 35% in size. Note: potency is the fitted concentration of half-maximal effect. Background: In a reporter assay the amount or activity of a reporter protein is the signal.
Assay [3] deals with Gonadotropin-releasing hormone receptor (Homo sapiens) (UniProt P30968). Kind of assay: Human gonadotropin-releasing hormone receptor (GnRHR) small molecule agonists, calcium flux assay in GnRHR-HEK293 cells (AID 1920063). Note: nearly all actives have a fitted effect of over 35% in size. In short, it runs like this:
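Intracellular calcium rise is the read-out: engineered human GnRHR HEK293 cells, dye-loaded, are exposed to DMSO-dissolved compounds and fluorescence at Ex/Em 480/540 is tracked for 3 min.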
In general terms: A change in cytosolic calcium serves as a functional read-out for many receptors and channels.

Assay [4] has as its target KiSS-1 receptor (Homo sapiens) (UniProt Q969F8). As to the kind of experiment: Human kisspeptin (KISS1R) small molecule agonists, calcium flux assay in KISS1R-HEK293 cells (AID 1920064; active = well fitted curve in the direction sought with a large enough effect in the repeat runs; an effect the other way counts as inactive or inconclusive). In short, it runs like this: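 Concentration-response testing used 15 concentrations in triplicate on human KISS1R-expressing HEK293 cells. Calcium-dependent fluorescence (Ex/Em 480/540) was followed kinetically for 3 min after compound transfer.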

Assay [5] in a line: G protein-coupled receptor (GPCR) small molecule agonists, calcium flux assay: HEK293 wild type cell line counter screen (AID 1920065). In short, it runs like this:
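Fluorescence intensity signals activation. After overnight (18 h) culture and a 1 h calcium dye load at 37 C, compounds are added by pin tool and the plate read at 480/540 nm for 3 min in 1 s steps.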

Assay [6] is described as follows: p53 small molecule agonists, cell-based qHTS assay with human liver microsomes (AID 1963577). In short, it runs like this: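 p53RE-bla reporter cells were pre-incubated 5 h at 37 C, then treated with compounds plus human liver microsomes (0.5 mg/mL final) and NADPH (0.5 mg/mL final) for 16 h at 37 C. Beta-lactamase activity was read by LiveBLAzer fluorescence after 2 h at room temperature.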

Assay [7] in a line: p53 small molecule agonists, cell-based qHTS assay with rat liver microsomes (AID 1963578). In a few lines: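 p53RE-bla cells were exposed to compounds together with rat liver microsomes (0.5 mg/mL final) and NADPH (0.5 mg/mL final) for 16 h at 37 C, then read by LiveBLAzer beta-lactamase fluorescence after 2 h at room temperature.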
Assay [8] can be described thus: p53 small molecule agonists, cell-based qHTS assay with human liver microsomes: qHTS cell viability counter screen (AID 1963579). Note: nearly all actives have a fitted effect of over 45% in size. In a few lines:
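p53RE-bla cells (4,000/well) were pre-incubated 5 h at 37 C, then given compounds in DMSO plus human liver microsomes (0.5 mg/mL final) and NADPH (0.5 mg/mL final) for 16 h at 37 C. Viability was read by CellTiter-Glo luminescence.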

Assay [9] can be described thus: p53 small molecule agonists, cell-based qHTS assay with rat liver microsomes: qHTS cell viability counter screen (AID 1963580). Note: nearly all actives have a fitted effect of over 45% in size. In a few lines: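 After the beta-lactamase ratio was read, CellTiter-Glo was added to the same wells and luminescence measured at 30 min; cells had been treated 16 h at 37 C with compounds, rat liver microsomes and NADPH (0.5 mg/mL final each).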

The nature of assay [10]: p53 small molecule agonists, cell-based qHTS assay: qHTS cell viability counter screen (AID 1963581). Note: nearly all actives have a fitted effect of over 45% in size. In a few lines: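 Luminescence from CellTiter-Glo, reflecting ATP content, serves as the cytotoxicity measure; it is taken after the 2 h reporter substrate step in HCT-116 p53RE-bla cells dosed for 16 h at 37 C.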
Assay [11] in a line: p53 small molecule agonists, cell-based qHTS assay (AID 1963582; active = well fitted activation curve with a large enough effect in the signal ratio in the repeat runs, not every such curve was filed as active; the % refers to the signal ratio). In short, it runs like this:
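After plating, p53RE-bla cells sat 5 h in the incubator; compounds or DMSO vehicle were pinned in; a 16 h incubation at 37 C followed; FRET substrate was added and, 2 h later at RT, fluorescence was measured.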

Assay [12] concerns the target 5-hydroxytryptamine receptor 2A (Homo sapiens) (UniProt P28223). As to the kind of experiment: 5-hydroxytryptamine receptor 2A (HTR2A) small molecule antagonists, cell-based qHTS assay (AID 1963586). Note: nearly all actives have a fitted effect of over 45% in size. In short, it runs like this:
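CHO cells stably expressing human HTR2A were plated for 18 h at 37 C, then loaded with calcium dye for 1 h. Compounds were preincubated 5 min at room temperature before DOI (4 nM solution) was added. Kinetic fluorescence was read for 3 min.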

Assay [13] shares this target. Kind of assay: 5-hydroxytryptamine receptor 2A (HTR2A) small molecule agonists, cell-based qHTS assay (AID 1963587). Note: nearly all actives have a fitted effect of over 30% in size. In a few lines:
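CHO cells stably expressing human HTR2A, plated 18 h, loaded with calcium dye 1 h at 37 C. Agonist mode: compounds added and intracellular calcium fluorescence recorded kinetically for 2 min at 1 sec intervals.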

Assay [14] deals with Muscarinic acetylcholine receptor M1 (Homo sapiens) (UniProt P11229). As to the kind of experiment: Cholinergic receptor muscarinic 1 (CHRM1) small molecule antagonists, cell-based qHTS assay (AID 1963588). Note: nearly all actives have a fitted effect of over 40% in size. Note: potency is the fitted concentration of half-maximal effect. In a few lines:
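Compounds were tested at 15 concentrations in three independent runs. Dye-loaded CHRM1-CHO cells were exposed 5 min at room temperature before stimulation by acetylcholine added at 50nM. Intracellular calcium was read kinetically on FDSS for 3 min.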

Assay [15] is described as follows: cAMP Responsive Elements (CRE) small molecule agonists, cell-based qHTS assay (AID 1963590). In short, it runs like this:
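Compound exposure lasted 3 h at 37 C/5% CO2 in CRE-bla HEK 293T cells grown in assay medium with 10% dialyzed FBS and 25 mM HEPES. Reporter signal came from LiveBLAzer B/G FRET substrate, 2 h, room temperature.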

Assay [16] can be described thus: cAMP Responsive Elements (CRE) small molecule antagonists, cell-based qHTS assay (AID 1963591; active = well fitted inhibition curve with a large enough effect in the signal ratio in the repeat runs, not every such curve was filed as active; the % refers to the signal ratio). In short, it runs like this: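 Stimulation used NKH477 at a final 0.25 uM for 3 h in compound-treated CRE-bla HEK293T cells, seeded 18 h beforehand. Reporter activity was measured with LiveBLAzer B/G FRET substrate after 2 h at room temperature.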
Assay [17] addresses Beta-2 adrenergic receptor (Homo sapiens) (UniProt P07550). Kind of assay: Adrenergic beta2 receptor (ADRB2) small molecule antagonists, cell-based qHTS assay (AID 1963592). Note: series mostly up to about 92 µM; nearly all actives have a fitted effect of over 50% in size. In short, it runs like this: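 Assay format: CHO-ADRB2 cells, 18-20hr seeding at 37C/5% CO2, then compound plus 1nM isoproterenol agonist mix for 0.5hr RT. Homogeneous time-resolved fluorescence cAMP detection after 1hr, expressed as 665/615 nm ratio.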

Assay [18] addresses D(2) dopamine receptor (Homo sapiens) (UniProt P14416). As to the kind of experiment: Dopamine D2 receptor (DRD2) small molecule agonists, cell-based qHTS assay (AID 1963594). Note: nearly all actives have a fitted effect of over 35% in size. In a few lines:
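HEK293 cells stably expressing human DRD2, pre-treated with PDE inhibitor Ro20-1724 (0.1 mM final) and compound 10 min at room temperature, then stimulated with NKH477 (200nM […]) for 30 min. cAMP read by HTRF (665/620 nm).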

The target is the same in assay [19]. As to the kind of experiment: Dopamine D2 receptor (DRD2) small molecule antagonists, cell-based qHTS assay (AID 1963595; active = well fitted inhibition curve with a large enough effect in the signal ratio in the repeat runs, with a control signal flat; the % refers to the signal ratio). In short, it runs like this: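 HTRF cAMP read-out at 665 and 620 nm emission (340 nm excitation). Antagonist mode: compounds were tested against 12 nM quinpirole in DRD2-HEK293 cells, with 200 nM NKH477 raising cAMP and 0.1 mM Ro20-1724 blocking its breakdown.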

Assay [20] deals with Muscarinic acetylcholine receptor M1 (Homo sapiens) (UniProt P11229). As to the kind of experiment: Cholinergic receptor muscarinic 1 (CHRM1) small molecule agonists, cell-based qHTS assay (AID 1963589). Note: nearly all actives have a fitted effect of over 35% in size. In a few lines: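 Fluorescent calcium dye reports M1 activation in stably transfected CHO cells. Compounds, 15 concentrations, added after 1 h dye loading at 37 C; kinetic reading at 1 sec intervals.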

Values joined by “and” are separate entries in the source; they are usually repeats but may differ in a detail not shown here. Identical values can stand only once. Results filed as inconclusive are left out. Some compounds were tested as several samples or in several runs, with calls that do not always agree. Active and inactive are the calls of the source. Unless noted, calls come from the whole dose curve.

Sequence of Muscarinic acetylcholine receptor M1 (Homo sapiens) (P11229 whole entry, looked up): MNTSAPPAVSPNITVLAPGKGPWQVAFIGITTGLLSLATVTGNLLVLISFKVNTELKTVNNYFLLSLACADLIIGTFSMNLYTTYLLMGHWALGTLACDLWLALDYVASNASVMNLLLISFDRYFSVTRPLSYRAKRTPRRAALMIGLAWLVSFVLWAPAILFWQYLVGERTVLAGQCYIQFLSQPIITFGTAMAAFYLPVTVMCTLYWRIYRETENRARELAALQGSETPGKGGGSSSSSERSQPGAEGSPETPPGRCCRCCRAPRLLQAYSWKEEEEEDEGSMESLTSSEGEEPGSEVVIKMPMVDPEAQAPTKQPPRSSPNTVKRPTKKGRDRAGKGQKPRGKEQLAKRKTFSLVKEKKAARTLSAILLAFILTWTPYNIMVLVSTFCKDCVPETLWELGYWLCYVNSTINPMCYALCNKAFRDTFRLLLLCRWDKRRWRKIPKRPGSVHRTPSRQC
Sequence of Beta-2 adrenergic receptor (Homo sapiens) (P07550 whole entry, looked up): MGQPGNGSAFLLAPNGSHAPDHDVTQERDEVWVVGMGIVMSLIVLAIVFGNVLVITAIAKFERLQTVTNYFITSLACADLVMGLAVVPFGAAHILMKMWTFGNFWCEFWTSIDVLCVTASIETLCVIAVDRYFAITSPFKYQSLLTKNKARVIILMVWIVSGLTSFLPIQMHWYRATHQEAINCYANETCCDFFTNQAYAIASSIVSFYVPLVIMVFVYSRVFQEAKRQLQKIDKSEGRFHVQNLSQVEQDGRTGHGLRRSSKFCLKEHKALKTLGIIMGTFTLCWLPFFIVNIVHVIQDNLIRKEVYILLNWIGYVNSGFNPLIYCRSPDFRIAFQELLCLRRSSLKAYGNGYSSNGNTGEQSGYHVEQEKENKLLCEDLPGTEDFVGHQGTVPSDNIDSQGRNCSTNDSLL
Sequence of KiSS-1 receptor (Homo sapiens) (Q969F8 whole entry, looked up): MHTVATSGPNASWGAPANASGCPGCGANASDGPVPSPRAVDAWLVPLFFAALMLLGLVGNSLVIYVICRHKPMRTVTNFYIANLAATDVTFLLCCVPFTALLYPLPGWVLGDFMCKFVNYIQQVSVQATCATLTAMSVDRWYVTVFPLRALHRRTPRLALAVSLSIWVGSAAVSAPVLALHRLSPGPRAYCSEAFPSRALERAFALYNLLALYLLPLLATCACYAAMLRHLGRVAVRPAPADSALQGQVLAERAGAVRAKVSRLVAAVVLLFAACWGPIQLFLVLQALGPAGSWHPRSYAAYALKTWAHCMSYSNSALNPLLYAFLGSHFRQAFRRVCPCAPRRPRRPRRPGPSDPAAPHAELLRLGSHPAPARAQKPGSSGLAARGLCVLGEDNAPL
Sequence of Gonadotropin-releasing hormone receptor (Homo sapiens) (P30968 whole entry, looked up): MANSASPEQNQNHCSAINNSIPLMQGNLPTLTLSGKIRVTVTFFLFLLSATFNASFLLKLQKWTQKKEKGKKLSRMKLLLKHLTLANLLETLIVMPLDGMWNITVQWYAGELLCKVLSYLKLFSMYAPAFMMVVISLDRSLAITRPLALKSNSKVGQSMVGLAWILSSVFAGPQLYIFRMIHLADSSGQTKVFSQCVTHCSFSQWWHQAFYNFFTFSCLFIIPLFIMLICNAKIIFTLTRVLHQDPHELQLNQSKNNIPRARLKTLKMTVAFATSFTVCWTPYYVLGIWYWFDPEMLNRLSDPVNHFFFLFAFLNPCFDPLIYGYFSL
Sequence of D(2) dopamine receptor (Homo sapiens) (P14416 whole entry, looked up): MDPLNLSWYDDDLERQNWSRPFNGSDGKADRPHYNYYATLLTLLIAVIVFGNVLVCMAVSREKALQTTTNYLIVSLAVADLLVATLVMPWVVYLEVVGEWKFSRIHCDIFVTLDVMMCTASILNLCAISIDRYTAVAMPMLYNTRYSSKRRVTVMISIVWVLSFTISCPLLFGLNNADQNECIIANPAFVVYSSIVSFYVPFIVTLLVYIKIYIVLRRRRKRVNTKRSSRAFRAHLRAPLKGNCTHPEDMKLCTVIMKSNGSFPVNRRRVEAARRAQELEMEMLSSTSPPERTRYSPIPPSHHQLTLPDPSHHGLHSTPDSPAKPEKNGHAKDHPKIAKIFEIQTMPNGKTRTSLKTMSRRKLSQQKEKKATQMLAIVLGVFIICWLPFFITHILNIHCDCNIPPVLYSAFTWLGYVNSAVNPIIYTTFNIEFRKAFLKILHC
Sequence of 5-hydroxytryptamine receptor 2A (Homo sapiens) (P28223 whole entry, looked up): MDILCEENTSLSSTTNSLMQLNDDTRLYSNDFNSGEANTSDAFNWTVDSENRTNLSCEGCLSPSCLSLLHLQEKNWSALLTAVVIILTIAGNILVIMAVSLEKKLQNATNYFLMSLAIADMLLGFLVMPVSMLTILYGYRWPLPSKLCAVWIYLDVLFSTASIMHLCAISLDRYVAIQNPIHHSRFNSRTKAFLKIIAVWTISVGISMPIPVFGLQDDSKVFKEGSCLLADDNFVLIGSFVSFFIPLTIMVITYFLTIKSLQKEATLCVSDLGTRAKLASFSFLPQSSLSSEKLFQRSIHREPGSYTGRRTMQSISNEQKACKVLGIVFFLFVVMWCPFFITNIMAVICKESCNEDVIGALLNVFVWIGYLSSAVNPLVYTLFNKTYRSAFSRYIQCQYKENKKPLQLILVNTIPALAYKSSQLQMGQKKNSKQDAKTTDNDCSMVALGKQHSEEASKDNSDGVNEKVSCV

On to `CC(C)C(=O)OCC(C)(C)C(OC(=O)C(C)C)C(C)C` (stereo not drawn), for which the Potency result in [1], in assay [2], in assay [3], in assay [4], in assay [5] and in [6] was “inactive” throughout. Moreover, the Potency result in assay [7], in assay [8], in assay [9], in assay [10], in assay [11] and in assay [12] was “inactive” each time. Besides, the Potency entry in [13], in [14], in assay [15], in [16], in assay [17] and in assay [18] was “inactive” each time. Further, the Potency entry in [19] is “inactive”.

Take `NC(=O)c1cc([N+](=O)[O-])cc([N+](=O)[O-])c1`: the Potency entry in assay [1], in [2], in assay [3], in assay [4], in [5] and in assay [6] was “inactive” each time. Also, the Potency entry in assay [7], in assay [8], in assay [9], in assay [10], in [11] and in assay [12] was “inactive” each time. The Potency entry in [13], in assay [20], in assay [16], in assay [17] and in [18] was “inactive” each time. The Potency in assay [14] was 0.46 µM (active).

As for `O=C(O)c1nc(Cl)ccc1Cl`, the Potency result in [1], in assay [2], in [3], in assay [4], in assay [5] and in [6] was “inactive” in each case. Moreover, the Potency result in assay [7], in assay [8], in assay [9], in [10], in assay [11] and in assay [12] was “inactive” in each case. In addition, the Potency entry in assay [13], in [14], in [20], in assay [16], in [17] and in assay [18] was “inactive” each time. For the same molecule, the Potency result in [19] is “inactive”.

As for `Cc1cc(N=Nc2ccccc2C)ccc1N`, the Potency in assay [1] was 54.5 µM (active) and inactive. In addition, the Potency entry in assay [2], in assay [3], in [4], in [5], in assay [6] and in assay [7] was “inactive” throughout. Also, the Potency entry in [8], in assay [9], in [10], in assay [11], in assay [12] and in assay [13] was “inactive” throughout. In addition, the Potency entry in [14], in assay [20], in assay [17], in [18] and in [19] was “inactive” in each case.

Turning to `[P]#[In]`, the Potency entry in [1], in [2], in assay [3], in assay [4], in assay [5] and in assay [6] was “inactive” in each case. For the same molecule, the Potency result in assay [7], in [8], in assay [9], in [10], in [11] and in [12] was “inactive” each time. The Potency result in assay [13], in assay [20], in assay [15], in assay [16], in assay [17] and in [18] was “inactive” each time. Also, the Potency result in assay [19] is “inactive”.

Turning to `OCCCl`, the Potency entry in assay [1], in assay [2], in [3], in assay [4], in [5] and in assay [6] was “inactive” each time. The Potency entry in assay [7], in [8], in [9], in assay [10], in assay [11] and in assay [12] was “inactive” each time. The Potency entry in assay [13], in assay [14], in [15], in [16], in assay [17] and in assay [19] was “inactive” each time.

Consider `C1CS1`, for which the Potency entry in assay [1], in assay [2], in [3], in [4], in [5] and in assay [6] was “inactive” in each case. Moreover, the Potency result in assay [7], in [8], in assay [9], in assay [10], in [11] and in [12] was “inactive” throughout. Moreover, the Potency entry in [13], in assay [14], in [20], in [16], in assay [18] and in assay [19] was “inactive” throughout.

For `CC(C)=CC1C(C(=O)OCN2C(=O)C3=C(CCCC3)C2=O)C1(C)C` (stereo not drawn), the Potency entry in [1], in [3], in [4], in assay [5], in assay [6] and in assay [7] was “inactive” in each case. For the same molecule, the Potency result in assay [8], in assay [9], in assay [10], in assay [11], in [12] and in [13] was “inactive” throughout. The Potency entry in assay [20], in assay [16], in assay [17], in assay [18] and in assay [19] was “inactive” each time. Also, the Potency is 48.6 µM (active) and 26.6 µM (active) in assay [2]; 8.18 µM (active) in assay [14].
